system: Vero E6 infected with SARS-CoV-2; experiment: inhibition of SARS-CoV-2 cytopathic effect; higher = more antiviral protection, active = above 15; conditions: 1 nM; 48 h

Row | SMILES | inhibition of SARS-CoV-2 cytopathic effect
1 | C[C@H](Cc1ccc(O)c(O)c1)[C@@H](C)Cc1ccc(O)c(O)c1 [masoprocol] | -3.87% (inactive)
2 | O=C(O)/C=C\c1c[nH]cn1 [cis-Urocanic acid] | 0.865% (inactive)
3 | COc1cc2ncnc(Nc3ccc(Cl)cc3F)c2cc1OC | 1.92% (inactive)
4 | CCCCCCCCCCCCCCCCCCCCCCCCC(=O)O [pentacosanoic-acid] | -2.75% (inactive)
5 | COc1cc(C#N)ccc1S(=O)(=O)Nc1ccc2c(c1)cc(C)c(=O)n2C | -2.94% (inactive)

same assay, conditions: 8.33 nM; 48 h

Row | SMILES | inhibition of SARS-CoV-2 cytopathic effect
6 | c1ccc(-c2nn3c(c2-c2ccnc4cc(OCCN5CCOCC5)ccc24)CCC3)nc1 | 0.41% (inactive)
7 | COc1cc(N2CCC(N3CCN(C)CC3)CC2)ccc1Nc1ncc(Cl)c(Nc2ccccc2S(=O)(=O)C(C)C)n1 | -4.02% (inactive)
8 | CCCCNC(=O)NS(=O)(=O)c1ccc(C)cc1 [tolbutamide] | 0.83% (inactive)
9 | N#C/C(=C\c1ccc(O)c(O)c1)C(=O)NCCCCc1ccccc1 | 1.37% (inactive)
10 | CC(C(=O)O)c1cccc(C(=O)c2ccccc2)c1 (stereo not given) [ketoprofen] | -0.62% (inactive)
11 | CCC(CC)Nc1nc(C)c(-c2ccc(OC(F)(F)F)cc2OC)nc1OC | 3.16% (inactive)
12 | O=C1C[C@@H](c2ccc(O)cc2)Oc2cc(O)ccc21 | 2.87% (inactive)
13 | Cn1cc(-c2cnn3c(N)c(Br)c([C@@H]4CCCNC4)nc23)cn1 | 0.92% (inactive)
14 | N[C@@H]1c2cccnc2[C@H](OC(=O)N2CCC(n3c(=O)[nH]c4ncccc43)CC2)CC[C@H]1c1cccc(F)c1F [rimegepant] | 1.65% (inactive)
15 | COc1ccc2nc(NC(=O)Nc3ccccc3)sc2c1 [frentizole] | 0.96% (inactive)
16 | O=C1NC(=O)[C@@]2(CCOc3ccc(F)cc32)N1 [sorbinil] | -2.13% (inactive)
17 | C[C@](N)(Cc1ccc(O)c(O)c1)C(=O)O [methyldopa] | 0.87% (inactive)
18 | C[C@@H](CN)CC(=O)O [3-methyl-GABA] | 0.52% (inactive)
19 | CC[C@H](C)C(=O)O[C@H]1C[C@H](O)C=C2C=C[C@H](C)[C@H](CC[C@@H](O)C[C@@H](O)CC(=O)O)[C@H]21 | 3.73% (inactive)
20 | CC(C)(C)C(=O)OCOC(=O)[C@@H]1N2C(=O)[C@@H](NC(=O)[C@H](N)c3ccccc3)[C@H]2SC1(C)C [pivampicillin] | 3.24% (inactive)
21 | CC(C)c1onc(-c2c(Cl)cccc2Cl)c1COc1ccc(/C=C/c2cccc(C(=O)O)c2)c(Cl)c1 | 0.15% (inactive)
22 | C=CCc1cccc(/C=N/NC(=O)CN2CCN(Cc3ccccc3)CC2)c1O | 0.95% (inactive)
23 | CNNCc1ccc(C(=O)NC(C)C)cc1 [procarbazine] | 4.48% (inactive)
24 | CNC(=O)c1cc2c(cn1)[nH]c1ccccc12 | -0.17% (inactive)
25 | C[C@]12CC[C@@H]3c4ccc(O)cc4CC[C@H]3[C@@H]1CC[C@@H]2OC(=O)CCC1CCCC1 [estradiol-cypionate] | -1.36% (inactive)

Row | SMILES | inhibition of SARS-CoV-2 cytopathic effect
26 | Fc1ccc(-n2cc(CCCCN3CCC4(CC3)OCc3ccccc34)c3ccccc32)cc1 [siramesine] | 1.88% (inactive)
27 | CC(=O)O[C@]1(C(C)=O)CC[C@H]2[C@@H]3C=C(C)C4=CC(=O)CC[C@]4(C)[C@H]3CC[C@@]21C [megestrol-acetate] | -0.6% (inactive)
28 | O=C(c1ccc(-c2ccc(Cl)cc2)o1)N(Cc1ccccn1)c1ccc(N2CCNCC2)cc1 | 1.12% (inactive)
29 | O=C(O)c1cc(O)c(O)c(O)c1 [gallic-acid] | 0.61% (inactive)
30 | C[C@@H](O)[C@H]1C(=O)N2C(C(=O)O)=C(S[C@@H]3CN[C@H](CNS(N)(=O)=O)C3)[C@H](C)[C@H]12 [doripenem] | 0.27% (inactive)
31 | CCCCOC(=O)c1ccccc1Nc1cccc(C(F)(F)F)c1 [ufenamate] | 2.78% (inactive)
32 | CCCCN1CCCCC1C(=O)Nc1c(C)cccc1C (stereo not given) [bupivacaine] | -0.56% (inactive)
33 | CCCc1nc(C(C)(C)O)c(C(=O)O)n1Cc1ccc(-c2ccccc2-c2nnn[nH]2)cc1 [olmesartan] | -1.22% (inactive)
34 | CCC(CC)Nc1cc(C)nc(Oc2c(C)cc(C)cc2C)c1C | 0.65% (inactive)
35 | O=C(O)[C@H](Cc1ccccc1)NCc1ccc(Cl)cc1 | -1.27% (inactive)
36 | Cc1ccc2c(c1)[C@]13CCCC[C@@H]1[C@H](C2)N(C)CC3 [dimemorfan] | 0.39% (inactive)
37 | C[C@H](Nc1ncnc2nc[nH]c12)c1cc2cccc(Cl)c2c(=O)n1-c1ccccc1 [duvelisib] | -0.83% (inactive)
38 | CCCCOc1ccc(C(=O)Nc2ccc(F)cc2F)cc1 | 2.63% (inactive)
39 | CC1=C(C(=O)O)N2C(=O)[C@@H](NC(=O)[C@H](N)C3=CCC=CC3)[C@H]2SC1 [cephradine] | -1.94% (inactive)
40 | CC(C)c1ccc(CC(=O)N2CCC[C@@H](c3cccc(OC(C)(C)C(=O)O)c3)C2)cc1 | 0.54% (inactive)
41 | C[C@H](Cc1ccc(O)c(O)c1)[C@@H](C)Cc1ccc(O)c(O)c1 [masoprocol] | 1.69% (inactive)
42 | O=C(O)/C=C\c1c[nH]cn1 [cis-Urocanic acid] | -1.24% (inactive)
43 | COc1cc2ncnc(Nc3ccc(Cl)cc3F)c2cc1OC | -0.75% (inactive)
44 | CCCCCCCCCCCCCCCCCCCCCCCCC(=O)O [pentacosanoic-acid] | -2.46% (inactive)
45 | COc1cc(C#N)ccc1S(=O)(=O)Nc1ccc2c(c1)cc(C)c(=O)n2C | 1.53% (inactive)
